For six sequences, binding signal results are on record in PMC11574364.

Among the targets are HUR (Homo sapiens, UniProt Q15717); snRNP B2 (Homo sapiens, UniProt P08579); snRNP A (Homo sapiens, UniProt P09012); SLIRP (Homo sapiens, UniProt Q9GZT3); SFRS9 (Homo sapiens, UniProt Q13242); PABPC4L (Homo sapiens, UniProt P0CB38); YTHDC1 (Homo sapiens, UniProt Q96MU7); SF3B6 (Homo sapiens, UniProt Q9Y3B4).
What all share (assay): protein domain microarray probed with biotinylated miRNA; Domain array: 20 mM Tris-HCl pH 7.4, 200 mM KCl, 0.2 mM EDTA, 0.05% NP40, 2 ug/ul heparin, overnight 4 C. ORF array: PBS pH 7.0 with RNase inhibitor, 100 ng RNA; high values mean tight binding
Common to all, as to conditions: ssRNA

HUR, sequence (Q15717 whole entry, the tested form may be a part): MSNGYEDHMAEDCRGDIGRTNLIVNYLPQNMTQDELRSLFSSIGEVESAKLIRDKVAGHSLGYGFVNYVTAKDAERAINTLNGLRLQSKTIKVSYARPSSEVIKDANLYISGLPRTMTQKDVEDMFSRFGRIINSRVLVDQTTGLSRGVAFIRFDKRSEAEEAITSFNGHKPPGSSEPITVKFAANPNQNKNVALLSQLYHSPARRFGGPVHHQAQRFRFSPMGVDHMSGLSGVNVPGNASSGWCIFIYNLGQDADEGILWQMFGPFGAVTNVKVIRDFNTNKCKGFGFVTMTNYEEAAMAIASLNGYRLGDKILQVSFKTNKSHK
SFRS9, sequence (Q13242 whole entry, the tested form may be a part): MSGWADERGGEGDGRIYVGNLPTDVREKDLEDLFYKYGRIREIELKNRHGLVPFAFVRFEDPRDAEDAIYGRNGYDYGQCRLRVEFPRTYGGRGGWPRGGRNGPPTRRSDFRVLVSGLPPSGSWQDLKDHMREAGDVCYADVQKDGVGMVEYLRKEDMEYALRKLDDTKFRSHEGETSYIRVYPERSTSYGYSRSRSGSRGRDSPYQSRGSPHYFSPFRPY
snRNP A, sequence (P09012 whole entry, the tested form may be a part): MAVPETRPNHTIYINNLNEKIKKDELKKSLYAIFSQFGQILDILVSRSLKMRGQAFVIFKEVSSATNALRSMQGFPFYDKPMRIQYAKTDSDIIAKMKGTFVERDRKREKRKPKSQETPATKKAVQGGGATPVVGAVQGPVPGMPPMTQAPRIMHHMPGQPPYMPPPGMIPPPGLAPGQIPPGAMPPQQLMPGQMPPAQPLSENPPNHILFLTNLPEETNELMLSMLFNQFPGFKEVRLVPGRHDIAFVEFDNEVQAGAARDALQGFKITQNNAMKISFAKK
SF3B6, sequence (Q9Y3B4 whole entry, the tested form may be a part): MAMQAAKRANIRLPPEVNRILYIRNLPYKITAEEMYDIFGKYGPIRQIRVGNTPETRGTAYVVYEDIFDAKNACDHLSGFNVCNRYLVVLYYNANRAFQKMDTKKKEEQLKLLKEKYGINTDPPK
snRNP B2, sequence (P08579 whole entry, the tested form may be a part): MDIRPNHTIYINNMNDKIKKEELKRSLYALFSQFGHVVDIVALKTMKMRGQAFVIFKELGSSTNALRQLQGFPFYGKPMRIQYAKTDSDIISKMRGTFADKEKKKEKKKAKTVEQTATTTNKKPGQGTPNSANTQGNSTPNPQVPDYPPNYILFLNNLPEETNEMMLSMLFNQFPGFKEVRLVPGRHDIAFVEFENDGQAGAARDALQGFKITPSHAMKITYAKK
PABPC4L, sequence (P0CB38 whole entry, the tested form may be a part): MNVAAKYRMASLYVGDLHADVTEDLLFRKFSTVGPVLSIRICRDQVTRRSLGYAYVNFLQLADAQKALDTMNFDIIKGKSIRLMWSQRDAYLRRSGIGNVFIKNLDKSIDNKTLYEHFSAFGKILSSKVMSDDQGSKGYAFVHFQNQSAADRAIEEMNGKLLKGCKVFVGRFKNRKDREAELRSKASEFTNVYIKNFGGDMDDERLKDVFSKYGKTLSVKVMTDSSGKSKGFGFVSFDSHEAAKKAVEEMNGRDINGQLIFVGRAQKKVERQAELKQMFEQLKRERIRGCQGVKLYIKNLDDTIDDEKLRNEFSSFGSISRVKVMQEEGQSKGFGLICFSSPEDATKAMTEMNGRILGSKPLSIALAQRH

Turning to UAGCUUAUCAGACUGAUGUUGA, the binding signal with HUR worked out at 219 ± 16.5 fluorescence intensity; with snRNP B2, 24.4 ± 2.86 fluorescence intensity; with snRNP A, 25.3 ± 14.1 fluorescence intensity; in the test with SLIRP it was 24.4 ± 1.37 fluorescence intensity; in the test with SFRS9 it was 54.9 ± 6.63 fluorescence intensity.

UGAGGUAGUAGGUUGUAUAGUU: the binding signal in the test with HUR stood at 477 ± 14 fluorescence intensity; with PABPC4L it was 129 ± 51.7 fluorescence intensity; in the test with snRNP B2, 43.98 ± 0.219 fluorescence intensity; with YTHDC1 it was 25.3 ± 0.502 fluorescence intensity; with snRNP A it was 28 ± 0.686 fluorescence intensity; in the test with SLIRP it was 32.41 ± 0.262 fluorescence intensity. Further, the binding signal was determined as 31.6 ± 1.95 fluorescence intensity with SF3B6 and 37.9 ± 10.5 fluorescence intensity with SFRS9.

Regarding UGAGGUAGUAGGUUGUAUGGUU, the binding signal turned out to be 1165 ± 9.92 fluorescence intensity in the test with HUR; 506 ± 42.2 fluorescence intensity with PABPC4L; 184 ± 4.53 fluorescence intensity in the test with snRNP B2; 122.4 ± 0.332 fluorescence intensity with YTHDC1; 372 ± 10.2 fluorescence intensity in the test with snRNP A; 107 ± 4.07 fluorescence intensity with SLIRP. In addition, the binding signal with SF3B6 came out at 136 ± 26.8 fluorescence intensity; in the test with SFRS9, 343 ± 5.06 fluorescence intensity.

For CAGUGCAAUGAUGAAAGGGCAU, the binding signal turned out to be 652.6 ± 4.58 fluorescence intensity with HUR; 380 ± 28.5 fluorescence intensity with PABPC4L; 164 ± 16.3 fluorescence intensity with snRNP B2; 64.9 ± 3.94 fluorescence intensity with YTHDC1; 224 ± 14.6 fluorescence intensity with snRNP A; 55.4 ± 6.36 fluorescence intensity with SLIRP. Moreover, the figures for the binding signal in the test with SF3B6 and with SFRS9 were 58.7 ± 1.9 fluorescence intensity and 370 ± 18.4 fluorescence intensity, respectively.

With AGAGGUAGUAGGUUGCAUAGUU, the binding signal amounted to 1350 ± 50 fluorescence intensity with HUR; 466 ± 20.9 fluorescence intensity in the test with PABPC4L; 147 ± 5.66 fluorescence intensity with snRNP B2; 80.4 ± 1.63 fluorescence intensity in the test with YTHDC1; 342 ± 6.74 fluorescence intensity with snRNP A; 104 ± 2.51 fluorescence intensity with SLIRP. For the same sequence, the binding signal was determined as 117.8 ± 0.707 fluorescence intensity in the test with SF3B6 and 273 ± 31 fluorescence intensity with SFRS9.

As for UGAGGUAGUAGGUUGUGUGGUU, the binding signal with HUR amounted to 1300 ± 85.7 fluorescence intensity; with PABPC4L, 523 ± 82.5 fluorescence intensity; in the test with snRNP B2, 296 ± 33.8 fluorescence intensity; with YTHDC1, 179 ± 8.44 fluorescence intensity; with snRNP A, 236.6 ± 1.37 fluorescence intensity; in the test with SLIRP it was 232 ± 20.1 fluorescence intensity. Besides, the binding signal with SF3B6 was 282 ± 3.13 fluorescence intensity; with SFRS9 it was 580 ± 35.6 fluorescence intensity.
